Screening results deposited in PubChem by National Center for Advancing Translational Sciences (NCATS).
Most compounds without a hit are left out; they make up all but 0.35% or so of the library.
GRP78 ERSR act – qHTS for Inducers of the Endoplasmic Reticulum Stress Response (ERSR) in Human Glioma: qHTS | U87-MG GRP78 promoter luciferase reporter, 16 h | Potency, µM, for the others: at the highest dose activation, actives largely listed as activators | hit rate 0.02% among 420,000; further: series mostly up to about 76 µM; % of control where 0% means no effect; nearly all actives have a fitted effect of over 35% in size
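ERSR induction read as luciferase luminescence (Bright-Glo, 10 min at room temperature) in stably transfected human U87-MG glioma cells exposed to compounds for 16 h, using GRP78 as sensor.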
Vif-A3G inh – qHTS for Inhibitors of Vif-A3G Interactions: qHTS; DNA dC->dU-editing enzyme APOBEC-3G (Homo sapiens), Q9HC16; HeLa A3G-eYFP + Vif (tagged APOBEC3G with the HIV-1 protein that degrades it), YFP fluorescence, overnight; Potency, µM (titrated, usually from 46.1 µM), for the others: at the highest dose activity, negative = active, most hits filed as inhibitors; hit rate 0.076% among 410,000; AID 602310, 2012; further: on the % scale 0 is the no-effect control and ±100 the full control effect; nearly all actives have a fitted effect of over 60% in size
Target sequence (Q9HC16 whole entry, looked up): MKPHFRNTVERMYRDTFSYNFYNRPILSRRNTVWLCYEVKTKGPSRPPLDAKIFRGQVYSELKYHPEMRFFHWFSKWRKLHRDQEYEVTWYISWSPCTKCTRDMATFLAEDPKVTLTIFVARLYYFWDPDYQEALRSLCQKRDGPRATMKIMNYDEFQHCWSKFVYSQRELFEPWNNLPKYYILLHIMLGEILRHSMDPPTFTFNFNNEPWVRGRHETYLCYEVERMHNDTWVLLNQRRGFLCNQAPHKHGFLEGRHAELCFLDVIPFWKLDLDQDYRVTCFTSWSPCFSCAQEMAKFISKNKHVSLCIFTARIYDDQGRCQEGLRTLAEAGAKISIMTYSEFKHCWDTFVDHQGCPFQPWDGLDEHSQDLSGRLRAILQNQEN
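Read-out is eYFP fluorescence (Ex 488/Em 500-530) from Vif-expressing HeLa A3G-eYFP cells; more signal means A3G escaped Vif-mediated degradation. Cells plated overnight, compound pinned in, incubated overnight at 37 deg C.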
Vif-APOBEC3F blk – qHTS for Inhibitors of Vif-A3F Interactions: qHTS; HeLa A3F-eYFP + Vif (tagged APOBEC3F with the HIV-1 protein that degrades it), YFP fluorescence increase; Potency, µM (doses to about 46.1 µM), without a hit: at the highest dose activity, negative = active; hit rate 0.2% among 390,000; AID 602313, 2012; further: % of control where 0% means no effect; nearly all actives have a fitted effect of over 65% in size
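HeLa cells stably expressing A3F-eYFP plus Vif, plated and incubated overnight at 37 deg C, then exposed to compounds overnight at 37 deg C. Blocked degradation read as raised yellow fluorescence (Ex 488/Em 500-530).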
Epigenetic derep – Quantitative High-Throughput Screen for Regulators of Epigenetic Control. murine LDR cells, GFP reporter derepression, 30 h. Potency, µM (doses to about 53.9 µM), for the others: at the top dose GFP activation, actives largely listed as activators. hit rate 0.2% among 280,000. AID 1865, 2009; further: % of control where 0% means no effect; nearly all actives have a fitted effect of over 60% in size
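Murine LDR cells bearing a silenced CMV-driven GFP reporter were exposed to compound for 30 h at 37 C. After PBS washes, GFP-positive cells (20-120 um objects) counted by laser-scanning microplate cytometry.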
Numbers without * were called inactive; i = inactive; ? = inconclusive; . = no result given. The call rests on the fitted dose curve; in most records, active means well fitted curve in the direction sought with a large enough effect; inconclusive means small, poorly fitted or top-dose-only effect, or another doubt; inactive means no such curve, though single readings can be large; an effect the other way counts as inactive or inconclusive. Potency means the concentration at half of the fitted maximal effect.

SMILES	GRP78 ERSR act	Vif-A3G inh	Vif-APOBEC3F blk	Epigenetic derep
COc1ccc(N=Cc2c(OC)ccc3ccccc23)cc1	-1%	-2%	3%	.
Cc1nc2c3cc(F)ccc3n(Cc3ccccc3)c2s1	-7%	6.3µM*	-28%	0%
COc1ccc(-c2[nH]n(-c3ccc([N+](=O)[O-])cc3)c(=O)c2C=NCc2ccccc2)cc1	-4%	-10%	?	13µM*
Cc1cccc2cc3c(N)c(C(=O)N4CCc5ccccc54)sc3nc12	2%	?	4.5µM*	?
CC(=O)N1CCc2c(sc(NC(=O)c3ccc([N+](=O)[O-])o3)c2C#N)C1	-5%	-20%	-17%	11µM*
COc1cc(Cl)ccc1OC1(C)CCN(Cc2ccc(-c3ccccn3)cc2)C1 (centres undefined)	1%	0%	.	.
Cc1ccc(C)c(CN2CCCN(Cc3ccc(F)cc3)S2(=O)=O)c1	-4%	8%	-4%	-2%
COc1cc(C(=O)N/N=C/c2ccc(OC)c(CN3CCN(c4ccc(F)cc4)CC3)c2)ccc1O	-5%	-1%	9%	-4%
CCN(CC)c1ccc2cc(-c3nc(-c4cc5ccccc5oc4=O)cs3)c(=O)oc2c1	-4%	7.1µM*	i	.
CC(C)N1CCc2c(sc(NC(=O)c3ccc(S(=O)(=O)N(C)C4CCCCC4)cc3)c2C(N)=O)C1	-4%	?	?	?
CC(C)N1CCc2c(sc(NC(=S)NC(=O)c3ccccc3)c2C#N)C1	-6%	?	?	0%
CCCCN(C(=O)c1c(CC)noc1C)c1c(N)n(CCCC)c(=O)[nH]c1=O	1%	1%	-18%	.
Cc1cc(NC(=O)c2ccco2)cc(-c2nc3cc(Cl)ccc3o2)c1O	?	?	11µM*	?
COC(=O)c1cc2oc3ccccc3c2n1CC(=O)Nc1cc(OC)cc(OC)c1	-1%	-1%	-8%	2%
COC(=O)Cn1c(C)c(/C=C/c2cc[n+](C)cc2)c2ccccc21	-5%	?	11µM*	.
COc1ccc(C(=O)Nc2sc3c(c2C#N)CCN(C(C)=O)C3)cc1	-2%	10µM*	-14%	0%
CCOC(=O)c1ccc(NCc2cccnc2)cc1	2%	6%	-7%	.
O=C1N=C(N2CCOCC2)S/C1=C/c1ccc(-c2ccccc2Cl)o1	0%	2%	5%	-1%
Cc1cc(-c2ccccc2)c2c3c(c(-c4ccccc4)n2n1)c(=O)n(C)c(=O)n3C	-4%	?	25µM*	?
COc1ccccc1N=C1NC(=O)/C(=C/c2ccc(N(C)C)cc2)S1	7%	4µM*	8.9µM*	.
Cc1cc(C)c2c(n1)sc1c(O)cc(=O)[nH]c12	-2%	-1%	-3%	1%
Cc1ccc(CSc2nc(-c3ccc(C(C)(C)C)cc3)nc3cc(=O)[nH]n23)cc1	-6%	10µM*	2%	-3%
COc1ccc(S(=O)(=O)Nc2ccc3oc4c(c3c2)C(=O)CC(C)(C)C4)cc1	-5%	3%	0%	3%
COc1ccc(-c2nc(C)c(CCNC(=O)c3ccc(F)c(F)c3)s2)cc1	2%	1%	5%	0%
CC(C)C(=O)NC(=S)N(Cc1ccccc1)Cc1ccccc1	-1%	-5%	-9%	7%
SMILES	GRP78 ERSR act	Vif-A3G inh	Vif-APOBEC3F blk	Epigenetic derep
CCCCCCc1cc2cc(-c3nnc(-c4ccccc4O)o3)c(=O)oc2cc1O	-4%	3.2µM*	?	6.3µM*
C=CCc1cccc2cc(-c3nc4ccc(C)cc4[nH]3)c(=O)oc12	2%	-3%	.	4µM*
Cc1ccc(C)c2nc3sc(C(=O)N4CCOCC4)c(N)c3cc12	1%	10µM*	?	0%
CSc1cccc(NC(=O)c2cc3c(COC(C)=O)cnc(C)c3oc2=O)c1	-3%	?	10µM*	3%
CCN1CCN(Cc2ccc(NC(=O)c3ccc(C)c(/C=C/c4cnc(Nc5cc(N6CCNCC6)nc(C)n5)cn4)c3)cc2C(F)(F)F)CC1	-12%	?	32µM*	.
COc1ccc(/C=N/N(C)C2=NS(=O)(=O)c3ccccc32)cc1	-2%	-1%	-2%	.
NC(=O)CC(NC(=O)Cc1ccc(Br)cc1)c1ccc(NCC2CC2)c([N+](=O)[O-])c1 (centres undefined)	-4%	-16%	5%	-3%
CCCN(CCC)C(=O)Cn1c(=O)n(CCCCCC(=O)NCc2ccc3c(c2)OCO3)c(=O)c2sccc21	-3%	-2%	-1%	-2%
O=C1Nc2ccccc2/C1=C/c1cnc(-c2ccccc2)[nH]1	0%	-8%	-13%	22µM*
CCOc1ccc(Cn2c3ccc(OC)cc3c3nc4ccccc4nc32)cc1OC	1%	?	?	?
Cc1csc(NC(=O)c2sc3nc(-c4cccs4)ccc3c2N)n1	2%	?	22µM*	?
